A selection: hits, their analogues and other compounds. The true share with any hit is near 3.6%.
S16 viability: Cell viability qHTS assay in S16 Pmp22-F2sN cells. S16 Pmp22-F2sN Schwann cells viability, CellTiter-Glo, 24 h. Potency, µM (doses to about 57.5 µM), without a hit: at the top dose activity change, negative = cytotoxicity, hits mostly cytotoxic. hit rate 0.48% among 43,000; note: % is set by controls: 0 for no effect and ±100 for the full control effect; nearly all actives have a fitted effect of over 65% in size
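CellTiter-Glo counter-screen, qHTS, 1536-well. Cells: S16(c9) Pmp22-F2sN, 500-1,000/well in DMEM + 10% FBS. Cpd 23 nL pin transfer, 24 h, 37C/5% CO2. Read: luminescence, CCD imager.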
pS6 MEF inh: Acumen qHTS Assay for Inhibitors of the mTORC1 Signaling Pathway in MEF (Tsc2-/-, p53-/-) Cells: Sytravon | Tsc2-/- p53-/- MEF, phospho-rpS6 immunofluorescence/PI, 24 h | Potency, µM (top dose mostly 38.3 µM), for the others: at the highest dose activity change, negative = inhibition, most hits filed as inhibitors | hit rate 0.78% among 44,000;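 note: plate controls were DMSO for no effect and rapamycin for full effect; nearly all actives have a fitted effect of over 50% in size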
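Tsc2-/-, p53-/- MEFs (empty-vector stable line) in DMEM + 10% FBS were treated with compounds 24 h at 37 degree Celsius, fixed, and immunostained for phospho-rpS6 (Alexa-488) with propidium iodide counterstain. Laser-scanning cytometry gave % positive cells, normalized against 7.5 nM rapamycin and DMSO.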
HTT promoter inh: Primary qHTS for Identification of Small Molecule Inhibitors of Huntingtin Promoter Activity; AID 1508623, 2021; HEK293 HTT promoter firefly luciferase reporter, 24 h; Potency, µM (series often up to 57.5 µM), for the others: top-dose activity change, negative = inhibition, usual class: inhibitors; hit rate 0.93% among 48,000; note: nearly all actives have a fitted effect of over 50% in size
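HEK293 cells carrying firefly luciferase reporters were seeded at 2,500 per well in Opti-MEM and cultured for 24 h. They were then treated with compounds at up to 57.5 uM final for 24 h at 37 degrees C before Dual-Glo luminescence readout.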
SKOV3 invasion: Primary qHTS assay for Inhibitors of ovarian cancer metastasis using an organotypic tumor microenvironment (TME) model; SKOV3ip1-GFP adhesion/invasion on 3D omental model, fluorescence; Potency, µM (titrated, usually from 45.8 µM), without a hit: at the top dose activity change, negative = inhibition, most hits filed as inhibitors; hit rate 0.1% among 46,000;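 note: plate controls were DMSO wells for no effect and tomatine positive control wells for full effect; nearly all actives have a fitted effect of over 65% in size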
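qHTS, 4-pt dose (0.36-46 umol/L); SKOV3ip1-GFP, 1,200 cells/well, no FBS; primary omental fibroblast/mesothelial co-culture 48 h pre-grown; 2 h RT + 16 h 37 C; PBS wash, 4% PFA; GFP count 488/509 nm.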
HTT-AS act: Primary qHTS for Identification of Small Molecule Activators of Huntingtin-Antisense Promoter Activity; hit rate 0.24% among 48,000; HEK293 HTT-AS promoter firefly luciferase reporter, 24 h; response scale: percent change from vehicle, -100% = no light; Potency, µM (series often up to 57.5 µM), for inactives: at the top dose activity change, positive = activation, usual class: activators; note: nearly all actives have a fitted effect of over 55% in size
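HEK293 Fluc reporter, 2,500 cells/well, 24 h pre-culture; cpds up to 57.5 uM final, 24 h 37 degrees C; Dual-Glo, 10 min RT; normalized vehicle = 0%, zero RLU = -100%.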
PMP22 txn prim: Cell-based coincidence reporter assay to measure PMP22 gene transcription in S16 Pmp22-F2sN cells - Primary screen; S16 Pmp22-F2sN Schwann cells (luciferase reporters placed in the Pmp22 gene), FLuc/NLuc coincidence luminescence, 24 h; Potency, µM (top dose mostly 57.5 µM), without a hit: at the highest dose activity change, negative = inhibition, most hits filed as inhibitors; hit rate 2% among 43,000; AID 1508649, 2021; active = clear falling dose curves in both reporters; inconclusive = both reporters move, but less clearly or upward; inactive = either reporter flat; the % is the NLuc reporter signal; note: % is set by controls: 0 for no effect and ±100 for the full control effect
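qHTS, 1536-well. Cells seeded, compounds added by pin tool, 24 h 37C. Nano-Glo reagent 1 (lysis/FLuc), 10 min RT, read; Stop&Glo, 10 min RT, read NLuc.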
* marks the source's active call; other numbers are inactive results; i = inactive; u = inconclusive; x = no result shown. Unless noted, calls come from the whole dose curve; as a rule, active = well fitted curve in the direction sought with a large enough effect; inconclusive = small, poorly fitted or top-dose-only effect, or another doubt; inactive = no such curve, though single readings can be large; an effect the other way counts as inactive or inconclusive. Potency is the fitted concentration of half-maximal effect.

SMILES | S16 viability | pS6 MEF inh | HTT promoter inh | SKOV3 invasion | HTT-AS act | PMP22 txn prim
CCC(C)S(=O)(=O)c1oc(-c2cccs2)nc1S(=O)(=O)c1ccccc1 (centres undefined) | 2.5µM* | 1.2µM* | u | -20% | -94% | 1.4µM*
Cc1ccc(-c2cc3ncc4c(n3n2)-c2ccccc2OC4)cc1 | -5% | -9% | 41% | -3% | u | 1%
O=C(Nc1ccc(Br)cc1)c1cccc(S(=O)(=O)N2CCc3ccccc32)c1 | -3% | 9% | 25µM* | -4% | -57% | u
Cc1cc(CN2CCN(c3cccc(C)c3C)CC2)cs1 | -13% | 0% | -8% | -7% | -12% | -30%
COc1ccc(Cl)cc1NC(=O)CSC1=Nc2ccccc2C2=NC(CCC(=O)NCc3ccc(F)cc3)C(=O)N12 (centres undefined) | -23% | 2% | -4% | 7% | -21% | u
CCOC(=O)c1cc(-c2ccccc2)n(CCC(=O)Nc2ccc(Cl)c(C(F)(F)F)c2)c1C | u | -23% | 22µM* | u | -51% | u
CNC1CCC(N(Cc2cccc(-c3ccncc3)c2)C(=O)c2sc3ccccc3c2Cl)CC1 (centres undefined) | x | x | -17% | -22% | -25% | x
CCOc1ccc(-c2nnc(SCC(=O)Oc3ccccc3)o2)cc1 | 9% | -2% | 2.8µM* | -4% | -89% | -10%
CCN1CCN(CC(=O)Nc2ccc(-c3cccc4c(=O)cc(N5CCOCC5)oc34)c3sc4ccccc4c23)CC1 | x | x | -21% | 15% | -36% | x
CC(C)CCNS(=O)(=O)c1ccc(N2CCCCS2(=O)=O)cc1 | u | 0% | 14µM* | 5% | -21% | u
Fc1ccc(-n2ncc3c(NCCC4=CCCCC4)ncnc32)cc1 | 11% | 9% | 38% | -4% | 10µM* | -128%
CCOc1ccc(CCNc2ncnc3onc(-c4ccc(Cl)cc4)c23)cc1 | -24% | -8% | 14µM* | i | -68% | u
CCSc1ccccc1C(=O)Nc1ccc(-c2nc3ccccc3s2)c(O)c1 | u | 2.9µM* | 30% | i | u | -20%
Cc1ccc(-c2nc(Cn3c(SCc4ccc(F)cc4)nc4cccnc43)c(C)o2)cc1 | -18% | -8% | u | -22% | -36% | 7.4µM*
CNC1CCC(N(Cc2cccc(-c3ccncc3)c2)C(=O)c2sc3c(F)ccc(F)c3c2Cl)CC1 (centres undefined) | x | x | -15% | -4% | -16% | x
Cc1nn(-c2ccc(F)cc2)c(-n2cccc2)c1C(=O)N1CCN(c2ccc(F)cc2)CC1 | -2% | -14% | 28µM* | i | -34% | -3%
COc1ccc(Cn2c(CCC(=O)Nc3ccc(C)cc3C)nc3cccnc32)cc1 | -1% | -4% | -22% | i | -14% | 1%
Cc1ccc(CSc2cn(CCNC(=O)c3cccs3)c3ccccc23)cc1 | 1% | 1% | u | 8% | -42% | u
Cc1ccc(Cl)cc1Nc1nn2c(=O)c3ccc(C(=O)NC(C)c4ccccc4)cc3nc2s1 (centres undefined) | u | -12% | u | -40% | -36% | 7.6µM*
CCOC(=O)c1c(C)n(-c2ccccc2)c2ccc(OC(=O)c3ccccc3)cc12 | -11% | -11% | 20µM* | -2% | -71% | u
Cc1ccc(/C=N/NC(=O)c2ccccc2Oc2ccccc2)o1 | x | x | -17% | 5% | -20% | x
CO[C@H]1C=CC=C(C)C(=O)NC2=CC(=O)C(NCCN(C)C)=C(C[C@@H](C)C[C@H](OC)[C@@H](O)[C@@H](C)C=C(C)[C@@H]1OC(N)=O)C2=O | x | x | u | -7% | -92% | x
Cc1cccc(-c2nc(CN3CCCC(C(=O)NCCc4ccc(Cl)cc4)C3)c(C)o2)c1 (centres undefined) | -25% | -18% | 32µM* | u | -46% | u
Cn1nnnc1SCCCNCc1ccccc1OCc1ccc(Cl)cc1 | -23% | 13µM* | -38% | i | -21% | u
CCOC(=O)c1c(NC(=O)COc2ccccc2)sc(C(C)=O)c1C | 20% | -1% | -8% | i | -13% | -8%
SMILES | S16 viability | pS6 MEF inh | HTT promoter inh | SKOV3 invasion | HTT-AS act | PMP22 txn prim
Cc1ccccc1NC(=O)c1c(NC(=O)C(F)(F)F)sc2c1CCCCC2 | u | 7% | 2µM* | i | -96% | 12µM*
Cc1ccc(C(=O)CC2(O)C(=O)N(Cc3ccccc3)c3ccc(Br)cc32)cc1 (centres undefined) | -26% | 10µM* | u | u | -27% | u
Cc1cc(C)c(S(=O)(=O)NCC(c2ccco2)S(=O)(=O)c2ccccc2)c(C)c1 (centres undefined) | -10% | -5% | -25% | -14% | -22% | -26%
Cc1cccc(-c2nnc(SCCC(=O)O)o2)c1 | -6% | 0% | 0.25µM* | -23% | -91% | -3%
Nc1ccc(C(=O)Nc2cccc(-c3nc(N4CCOCC4)c4oc5ncccc5c4n3)c2)cn1 | x | x | u | 3% | -28% | x
O=C(CCNS(=O)(=O)c1ccc2c(c1)CCN2C(=O)C1CC1)N1CCN(c2cccc(C(F)(F)F)c2)CC1 | u | -17% | 28µM* | i | -49% | u
O=C(NCCn1cc(SCc2ccc(F)cc2)c2ccccc21)c1cccs1 | 1% | -1% | 28µM* | -13% | -48% | u
CCc1c(C)sc2c1CCN(Cc1ccc(C#N)cc1)C2c1ccccc1 (centres undefined) | u | 13% | -19% | -1% | 4% | u
CCN(C(=O)c1c(O)c2c(Cl)cccc2n(C)c1=O)c1ccccc1 | x | x | -12% | 11% | 0% | x
